According to PubChem BioAssay (EPA / NIEHS):
Calls of active or inactive are those of the source. How the source made its calls: active means hit-call score of the fitted dose curve at least 0.9, where 1 is the maximum; inconclusive means response in the unintended direction; inactive means score below 0.9.

Assay: Tanguay_ZF_120hpf_MORT_legacy: (Legacy) Oregon State University Tanguay Lab 120 Hour Post-fertilization zebrafish Assay for Mortality (AID 2283633);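 on AC50: fitted as increase in binary mortality versus DMSO negative control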
Procedure, shortened: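 Single dechorionated Tropical 5D embryos were held with test chemical (0.64% DMSO final) from 6 to 120 hpf at 28C under foil. Deaths at 24 or 120 hpf were recorded as binary calls, analysed for increase over DMSO controls.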

Row | SMILES | AC50 | outcome
1 | Oc1c(Cl)cc(Cl)cc1Cl | 24.9 µM (active) | –
2 | O=C(O)C1(c2ccc3c(c2)OC[C@H](Cc2ccc(-c4ccccc4)cc2)[C@H]3O)CCCC1 | – | inactive
3 | CN(C)C(=S)S | – | inactive
4 | Clc1cccc(Cl)c1 | – | inactive
5 | OCCN(CCO)CCO | – | inactive
6 | CC(C)O.CC(C)O.OCCN(CCO)CCO.OCCN(CCO)CCO.[Ti] | – | inactive
7 | CCCCCCCCCCCCc1cccc(S(=O)(=O)O)c1 | – | inactive
8 | CC(C)(C)c1ccccc1O | – | inactive
9 | N#Cc1cccnc1 | – | inactive
10 | COc1ccccc1N | – | inactive
11 | Oc1cc(Cl)c(Cl)cc1Cl | 24.9 µM (active) | –
12 | Cc1cc(C)cc(C)c1 | – | inactive
13 | O=C(N[C@H]1CN2CCC1CC2)c1ccc2c(c1)OCCO2 | – | inactive
14 | Clc1cccc(Cl)c1Cl | – | inactive
